In the library only some 3.2% were active in any assay of this set; here they are far more common.
PMP22 txn prim = PMP22 gene transcription modulation | S16 Pmp22-F2sN Schwann cells, FLuc/NLuc coincidence luminescence, 24 h | Potency, µM (titrated, usually from 57.5 µM), for the others: at the top dose activity change, negative = inhibition, usual class: inhibitors | 2% of 43,000 active; active = clear falling dose curves in both reporters; inconclusive = both reporters move, but less clearly or upward; inactive = either reporter flat; the % is the NLuc reporter signal
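Schwann cells carrying the coincidence reporter were exposed to library compounds for 24 h at 37C, then lysed and read for FLuc and, after quenching, NLuc luminescence on a CCD imager.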
p53null 32C kill = selectivity test: cytotoxicity in p53 null cells, permissive temperature | H1299-neo p53 null cells, ATP luminescence, 24 h, 32C | Potency, µM (series often up to 46.1 µM), without a hit: at the top dose activity change, negative = cytotoxicity, actives largely listed as cytotoxic | AID 903 | 0.62% of 55,000 active;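 also: 0% = DMSO only and -100% = full killing by 100 µM tamoxifen; nearly all actives have a fitted effect of over 55% in size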
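H1299-neo (p53-null) cells, 600/well, were pre-incubated overnight at 37C, then exposed to compounds at up to 46 uM for 24 hr at 32C. Viability was measured as ATP content by luminescence, and AC50 values came from Hill fits.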
p53null 39C tox = selectivity test: cytotoxicity in p53 null cells, nonpermissive temperature. Potency, µM (highest dose often 46.1 µM), inactives show at the highest dose activity, negative = cell killing, most hits filed as cytotoxic. 0.97% of 55,000 active. H1299 p53-null (neo) cells, 39C, ATPlite viability, 24 h. AID 904;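 also: 0% = DMSO only and -100% = full killing by 100 µM tamoxifen; nearly all actives have a fitted effect of over 50% in size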
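Luminescent ATP signal reported cell survival after H1299 lines (neo, p53 null; or p53 A138V) received up to 46 uM compound and 24 hr incubation at 39C.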
pS6 MEF inh = reduces mTORC1 signaling in Tsc2 and p53 null MEF cells | 0.78% of 44,000 active | Potency, µM (highest dose often 38.3 µM), without a hit: at the highest dose activity change, negative = inhibition, most hits filed as inhibitors | Tsc2-/- p53-/- MEF, phospho-rpS6 immunofluorescence/PI, 24 h;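 also: plate controls were DMSO for no effect and rapamycin for full effect; nearly all actives have a fitted effect of over 50% in size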
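Readout is phospho-S6 Alexa 488 signal normalized to PI per well, reported as % active cells with thresholds set from rapamycin (7.5 nM) and DMSO controls. Cells: Tsc2-/-, p53-/- MEFs, 24 hrs compound at 37 C; PI cell number serves as viability.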
S16 F2sN tox = S16 Schwann cell cytotoxicity; S16 Pmp22-F2sN Schwann cells (luciferase reporters placed in the Pmp22 gene) viability, CellTiter-Glo, 24 h; Potency, µM (highest dose often 57.5 µM), inactives show at the top dose activity change, negative = cytotoxicity, usual class: cytotoxic; 0.48% of 43,000 active; AID 1508642; also: nearly all actives have a fitted effect of over 65% in size
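CellTiter-Glo counter-screen, qHTS, 1536-well. Cells: S16(c9) Pmp22-F2sN, 500-1,000/well in DMEM + 10% FBS. Cpd 23 nL pin transfer, 24 h, 37C/5% CO2. Read: luminescence, CCD imager.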
Numbers without * were called inactive; ? = inconclusive; . = no result given. Unless noted, calls follow the shape of the dose curve; as a rule, active = well fitted curve in the direction sought with a large enough effect; inconclusive = small, poorly fitted or top-dose-only effect, or another doubt; inactive = no such curve, though single readings can be large; an effect the other way counts as inactive or inconclusive. Unless noted, % is scaled to controls: 0 for no effect and ±100 for the full control effect; potency is read from the fitted curve at half-maximal effect.

SMILES	PMP22 txn prim	p53null 32C kill	p53null 39C tox	pS6 MEF inh	S16 F2sN tox
CCc1ccccc1NC(=O)Nc1cc(C(=O)NCc2ccc(C(C)C)cc2)ccc1N1CCCC1	?	-8%	9%	-3%	?
Cc1ccc(S(=O)(=O)Nc2cccc(-c3ccc(N4CCC(C)CC4)nn3)c2)s1	.	13µM*	16µM*	?	.
Cc1ccc(Cn2c(=O)n(Cc3ccc(Cl)cc3)c(=O)c3cccnc32)cc1	-18%	-6%	5%	0%	?
O=C(O)c1ccc2nc(-c3cc4cccc(O)c4oc3=O)[nH]c2c1	-2%	10µM*	?	4%	?
CC(=O)c1ccc(NC(=O)c2nc(-c3ccccc3)n(-c3ccc(C)cc3)n2)cc1	?	-9%	-22%	1%	13%
CCOCCCNC(=O)C(=O)Nc1c2c(nn1-c1ccc(OC)cc1)CSC2	26%	-4%	-3%	-5%	1%
Cc1ccc(-c2nc3scc(CCNS(=O)(=O)c4ccc(F)c(C)c4)n3n2)cc1	-10%	1%	20%	0%	-2%
CCN(CC)C(=O)CSc1nc(-c2ccc(C)cc2)nc2c1Cc1c(CO)cnc(C)c1O2	?	0%	-4%	-1%	10µM*
Cc1ccc(NC(=O)CSc2ccc(-c3ccccn3)nn2)cc1F	-47%	-18%	-10%	15µM*	-22%
Cc1ccc(C)c(N2CCN(C(=O)CN3CCSc4ccc(S(=O)(=O)N(C)C)cc43)CC2)c1	?	3%	-8%	-1%	-1%
Cc1cc(OCC(=O)NCC2(N3CCN(C)CC3)CCCCC2)cc(C)c1Cl	?	-9%	-30%	5.8µM*	?
COc1ccc(Nc2c3c(nc4ccc(NC(=O)c5ccc(F)cc5)cc24)CCCC3)cc1OC	?	?	-22%	0%	?
Cc1cc(C(=O)Nc2sc3c(c2C#N)CCCC3)no1	.	14µM*	11µM*	.	.
CCOc1ccc(N/C=C/C(=O)c2ccccc2)c([N+](=O)[O-])c1	.	6.3µM*	.	.	.
COc1ccc(NC(=O)Cn2nnc(C(=O)NCc3cccs3)c2N)cc1	-4%	4%	32%	-5%	4%
CC(=O)c1ccc(NC(=O)CC2Sc3ccccc3NC2=O)cc1 (stereo unspecified)	4%	6%	-6%	-7%	-2%
CCCC(=O)OC1=CN(Cc2ccccc2)S(=O)(=O)c2ccccc21	-11%	-3%	1%	16µM*	3%
Cc1cccc(N2CCN(c3ncnc4c3nc3n4CCCCC3)CC2C)c1 (stereo unspecified)	4.4µM*	-3%	?	9.3µM*	8.9µM*
Cc1ccc(-n2ncc3c(Nc4ccc(Oc5ccccc5)cc4)ncnc32)c(C)c1	?	25%	74%	1%	0%
Cc1ccc(C2c3c(-c4cc(C)ccc4O)n[nH]c3C(=O)N2Cc2ccco2)cc1 (stereo unspecified)	?	18µM*	?	?	?
CCC(CC)C(=O)Nc1c(C(=O)N2CCN(c3ccccc3F)CC2)oc2ccccc12	?	?	?	-3%	-9%
Cc1ccccc1C(=O)Nc1cccc(NC(=O)c2ccc(C(C)(C)C)cc2)c1	?	13µM*	?	8%	-22%
Cc1nnc(N2CCC(C(=O)NCCc3ccccc3Cl)CC2)c2nn(-c3ccccc3)c(C)c12	?	?	10µM*	-8%	35µM*
CCCN(CCC)S(=O)(=O)c1ccc(C(=O)Nc2cccc(-c3nc4ccccc4[nH]3)c2)cc1	19µM*	17%	15%	-2%	?
COc1ccccc1Nc1c2c(nc3ccc(NC(=O)c4ccc(OC)c(OC)c4)cc13)CCCC2	?	?	22µM*	?	?
SMILES	PMP22 txn prim	p53null 32C kill	p53null 39C tox	pS6 MEF inh	S16 F2sN tox
CCN1c2ccccc2-c2nc(SCC(=O)Nc3cc(F)ccc3F)ncc2S1(=O)=O	?	-3%	-2%	-7%	-16%
Cc1ccsc1CCN1C(=O)N(c2ccccc2)C(=O)C1CC(=O)Nc1ccc(Cl)cc1 (stereo unspecified)	?	0%	16%	-5%	32µM*
Cc1ccc(O)c(NC(=O)CCS(=O)(=O)c2nc(-c3cccs3)cc(C(F)(F)F)n2)c1	?	18%	32%	?	?
CCN(CC)CCNC(=O)c1ccc(Cn2c(=O)c3cccn3c3cccnc32)cc1	-25%	2%	-23%	3.3µM*	1%
CC1CCCN(C(=O)c2cc3c(Cl)nc4ccccc4c3s2)C1 (stereo unspecified)	-77%	-4%	-14%	-1%	0%
CCn1c2c(c(=O)n3ncc(C(=O)Nc4cccc(Cl)c4C)c13)CN(Cc1ccc(OC)cc1)CC2	12%	-8%	?	2%	-19%
COc1ccc(Cl)cc1NC(=O)C1CCN(c2ncnc3c2nc2n3CCCCC2)CC1	-24%	-4%	-13%	1%	2%
O=C1CN(C(=O)c2ccc(S(=O)(=O)N3CCCCC3)cc2)C(c2ccc(F)cc2)c2cc(Cl)ccc2N1 (stereo unspecified)	-10%	15%	18%	-6%	-15%
COc1ccc(NC(=O)CCCS(=O)(=O)c2nc(-c3ccc(OC)c(OC)c3)cc(C(F)(F)F)n2)cc1OC	4.5µM*	26%	?	12µM*	4.5µM*
CCc1ccc(-n2c(CCC(=O)O)ccc2-c2ccc(F)cc2)cc1	.	0%	11%	-2%	.
CN(CCCNC(=O)c1cc2c(Cl)nc3ccccc3c2s1)Cc1ccccc1	?	?	25µM*	13µM*	?
Cc1cc(C)c(NS(=O)(=O)c2cc(-c3cnc(C4CC4)o3)ccc2C)c(C)c1	-6%	1%	-6%	30%	3%
CCOc1ccccc1NC(=O)c1cc2ccc3cccnc3c2[nH]1	-6%	-6%	?	-2%	6%
COc1ccc(CNC(=O)c2cc3cccc4c3n2CC(C)S4)cc1OC (stereo unspecified)	-17%	15%	12%	0%	4%
Cc1ccc(CS(=O)(=O)c2ncc(Cl)c(C(=O)Nc3nnc(C(C)C)s3)n2)cc1	8.9µM*	1%	?	15µM*	?
Cc1nnc(N2CCCC(C(=O)NCc3ccccc3)C2)c2nn(-c3ccccc3)c(C)c12 (stereo unspecified)	-5%	0%	2%	-2%	-4%
